BoNT F protease – BoNT/F light chain protease inhibitors, primary screen, biochemical, flow cytometry, MLPCN library; Multiplex microsphere protease cleavage assay; AID 588497, 2011; Botulinum neurotoxin type F light chain protease (Clostridium botulinum); inhibition, % at 10 µM; 360,000 tested, 0.22% active; in the data active means inhibition above about 35%, passing the limit was not always enough; inconclusive means no clear call, values can overlap the other calls; further: plate controls were buffer without enzyme for full effect and enzyme alone for no effect
Autofluor counter – compound fluorescence in toxin protease inhibitor counterscreen. compound autofluorescence counterscreen, microsphere flow cytometry; active compounds read high. fluorescence intensity (no concentration beside the values). 360,000 tested, 3.1% active; in the data active means fluorescence intensity above about 16000; inconclusive means no clear call, values can overlap the other calls
MazF activator – activators of E. coli MazEF toxin-antitoxin RNase, primary screen, biochemical, fluorescence, uHTS; activation, % at 20 µM; Endoribonuclease toxin MazF (Escherichia coli (strain K12)), P0AE70; AID 504720, 2011; FAM/BHQ RNA-DNA oligo cleavage fluorescence, 5 h; 350,000 tested, 0.32% active; in the data active means activation above about 50%
BoNT-A LC inh2 – BoNT/A light chain protease inhibitors, primary screen, biochemical, flow cytometry, MLPCN library | multiplex microsphere protease substrate cleavage | inhibition, % at 10 µM | 360,000 tested, 0.17% active | AID 588499, 2011; further: plate controls were buffer without enzyme for full effect and enzyme alone for no effect
Anthrax LF inh2 – Bacillus anthracis LF protease inhibitors, primary screen, biochemical, multiplex microsphere, MLPCN library. Lethal factor (Bacillus anthracis), P15917. multiplex microsphere protease cleavage assay. inhibition, % at 10 µM. 360,000 tested, 0.12% active. AID 588501, 2011; further: plate controls were buffer without enzyme for full effect and enzyme alone for no effect
Target sequence (P15917 whole entry, looked up): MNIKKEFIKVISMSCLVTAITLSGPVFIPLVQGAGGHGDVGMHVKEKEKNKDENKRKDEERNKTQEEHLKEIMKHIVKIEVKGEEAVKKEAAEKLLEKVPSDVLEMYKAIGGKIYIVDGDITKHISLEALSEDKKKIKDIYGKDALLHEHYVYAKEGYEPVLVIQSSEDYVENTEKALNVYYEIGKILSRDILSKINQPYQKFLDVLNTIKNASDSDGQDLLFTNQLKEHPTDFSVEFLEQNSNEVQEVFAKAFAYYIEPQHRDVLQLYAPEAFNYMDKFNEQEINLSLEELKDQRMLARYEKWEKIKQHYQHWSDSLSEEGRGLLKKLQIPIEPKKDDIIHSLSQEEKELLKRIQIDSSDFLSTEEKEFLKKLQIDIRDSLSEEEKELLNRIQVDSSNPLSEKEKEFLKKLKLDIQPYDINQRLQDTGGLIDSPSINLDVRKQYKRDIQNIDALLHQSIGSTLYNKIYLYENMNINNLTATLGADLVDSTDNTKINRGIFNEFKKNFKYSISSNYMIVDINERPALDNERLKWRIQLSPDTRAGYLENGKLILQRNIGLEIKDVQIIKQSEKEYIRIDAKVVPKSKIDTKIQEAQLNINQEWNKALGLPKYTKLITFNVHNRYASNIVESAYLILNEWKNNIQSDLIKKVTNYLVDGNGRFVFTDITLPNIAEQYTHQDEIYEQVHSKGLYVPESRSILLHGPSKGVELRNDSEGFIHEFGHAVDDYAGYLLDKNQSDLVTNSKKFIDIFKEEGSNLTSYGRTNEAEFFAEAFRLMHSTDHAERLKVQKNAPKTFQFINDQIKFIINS
BH1578 lux ind – inducers of Vibrio cholerae quorum light production without autoinducers, primary screen, BH1578 luxS cqsA deficient, single point. V. cholerae BH1578 lux reporter, luminescence, 6 h. AID 588436, 2011. activation, % at 18.7 µM. 350,000 tested, 0.16% active; in the data active means activation mostly above about 9.7%, no sharp cut-off; inconclusive means no clear call, values can overlap the other calls; inactive means mostly below about 3.7%
* hit, by the source's call. This is a sample that favours compounds with a hit; in the whole collection about 3.9% have one here. Unless noted, no stated cut-off is given here; in the data, active means inhibition above about 30%; inconclusive means no clear call, values can overlap the other calls; inactive means below that.

`COc1ccc(S(=O)(=O)N2CCCCC2)cc1NC(=O)CNc1ccccc1C(C)=O` gave BoNT F protease 6, Autofluor counter 6151, MazF activator 5, BoNT-A LC inh2 5, Anthrax LF inh2 0 and BH1578 lux ind 4.
For O=C(CSc1nnc(COc2ccc(Cl)cc2Cl)o1)Nc1ccccn1 the results were BoNT F protease -3, Autofluor counter 4716, MazF activator -12, BoNT-A LC inh2 -1, Anthrax LF inh2 2 and BH1578 lux ind 0.
Screening O=C(CSc1cc(Cl)ccc1Cl)Nc1ccc(N2CCOCC2)cc1 returned BoNT F protease -18, Autofluor counter 3040, MazF activator 7, BoNT-A LC inh2 0, Anthrax LF inh2 -6 and BH1578 lux ind inactive.
Screening O=C(Nc1ccnn1C1CCN(C/C=C/c2ccccc2)CC1)C1CCCC1 returned BoNT F protease 3, Autofluor counter 6255, MazF activator -7, BoNT-A LC inh2 2, Anthrax LF inh2 -1 and BH1578 lux ind inactive.
Screening COc1cc(CN2CCN(S(=O)(=O)c3ccccc3)CC2)cc(OC)c1OC returned BoNT F protease inconclusive, Autofluor counter 3506, MazF activator 9, BoNT-A LC inh2 1, Anthrax LF inh2 -9 and BH1578 lux ind -1.
Cc1ccc(NC(=O)c2ccccn2)c(Br)c1 was read as BoNT F protease -8, Autofluor counter 4142, MazF activator -6, BoNT-A LC inh2 0, Anthrax LF inh2 2 and BH1578 lux ind 0.
For Cc1ccc2c(c1)c1nc3ccccc3nc1n2C the results were BoNT F protease 21, Autofluor counter 3344, MazF activator 222*, BoNT-A LC inh2 24, Anthrax LF inh2 4 and BH1578 lux ind 7.
Screening O=C(C1CC(=O)N(c2ccccc2)C1)N1CCCCCC1 (stereo not given) returned BoNT F protease 10, Autofluor counter 5403, MazF activator 1, BoNT-A LC inh2 0, Anthrax LF inh2 -1 and BH1578 lux ind 0.
Screening CN1CCC/C1=C1/C(=O)N(c2ccccc2)N=C1NC(=O)Nc1cccc(Cl)c1 returned BoNT F protease 2, Autofluor counter 4115, MazF activator -6, BoNT-A LC inh2 0, Anthrax LF inh2 1 and BH1578 lux ind 0.
`O=C(CSc1ccc2nnc(-c3ccc(F)cc3)n2n1)NCC1CCCO1` (stereo not given) gave BoNT F protease -3, Autofluor counter 15978, MazF activator 3, BoNT-A LC inh2 inconclusive, Anthrax LF inh2 -3 and BH1578 lux ind -1.
`Cc1cccc(NC(=O)c2ccc(Cn3cc(C(F)(F)F)ccc3=O)cc2)c1` gave BoNT F protease 0, Autofluor counter 16900*, MazF activator 8, BoNT-A LC inh2 -1, Anthrax LF inh2 -2 and BH1578 lux ind 0.
Screening CN(C(=O)CS(=O)(=O)c1cccc(Cl)c1)c1ccccc1 returned BoNT F protease -3, Autofluor counter 3402, MazF activator 4, BoNT-A LC inh2 0, Anthrax LF inh2 -5 and BH1578 lux ind -1.
`Cc1ccc(-c2nc(N)sc2-c2ccccc2)cc1C` gave BoNT F protease -4, Autofluor counter 2145, MazF activator -17, BoNT-A LC inh2 0, Anthrax LF inh2 -2 and BH1578 lux ind 0.
For CCOC(=O)N1CCC(n2c(=S)[nH]c3cc(OCC)c(OCC)cc3c2=O)CC1 the results were BoNT F protease 9, Autofluor counter 18805*, MazF activator 12, BoNT-A LC inh2 inconclusive, Anthrax LF inh2 -5 and BH1578 lux ind inactive.
`COCCn1c(N)c(C(=O)OCc2ccccc2)c2nc3ccccc3nc21` gave BoNT F protease -2, Autofluor counter 20725*, MazF activator 8, BoNT-A LC inh2 -1, Anthrax LF inh2 2 and BH1578 lux ind -2.
Screening Cc1ccc(C(=O)n2cnnc2N)cc1 returned BoNT F protease -6, Autofluor counter 21599*, MazF activator 2, BoNT-A LC inh2 inconclusive, Anthrax LF inh2 0 and BH1578 lux ind 1.
Cc1ccsc1CN1CCN(c2ccccn2)CC1 was read as BoNT F protease 8, Autofluor counter 21639*, MazF activator 3, BoNT-A LC inh2 3, Anthrax LF inh2 -2 and BH1578 lux ind inactive.
C[C@H](CO)N1C[C@H](C)[C@@H](CN(C)C(=O)Nc2cc(F)ccc2F)Oc2ncc(-c3cccc(F)c3)cc2C1=O was read as BoNT F protease -2, Autofluor counter 2876, MazF activator 0, BoNT-A LC inh2 0, Anthrax LF inh2 -4 and BH1578 lux ind 1.
For O=C(Nc1ccc(Cl)cc1Cl)NC1CCN(S(=O)(=O)c2ccc(F)cc2)CC1 the results were BoNT F protease -4, Autofluor counter 3565, MazF activator 101*, BoNT-A LC inh2 1, Anthrax LF inh2 -2 and BH1578 lux ind -1.
C#CCNc1c(C)c(C)nc2ncnn12 was read as BoNT F protease -6, Autofluor counter 24659*, MazF activator 5, BoNT-A LC inh2 -4, Anthrax LF inh2 -1 and BH1578 lux ind -3.
For Cc1c(N2C(=O)CS/C2=N\N=C\c2ccccc2O)c(=O)n(-c2ccccc2)n1C the results were BoNT F protease -3, Autofluor counter 16255*, MazF activator -3, BoNT-A LC inh2 inconclusive, Anthrax LF inh2 -3 and BH1578 lux ind 0.
For COC(=O)C(NC(=O)c1ccccc1)c1ccccc1 (stereo not given) the results were BoNT F protease -5, Autofluor counter 25637*, MazF activator 12, BoNT-A LC inh2 -4, Anthrax LF inh2 1 and BH1578 lux ind inactive.
For O=C(COc1ccc(Br)cc1Cl)NC(=S)N1CCc2ccccc21 the results were BoNT F protease 4, Autofluor counter 2150, MazF activator -6, BoNT-A LC inh2 0, Anthrax LF inh2 -2 and BH1578 lux ind 15.
CCCCn1c(N)c(N(CCC(C)C)C(=O)COC(=O)/C=C/c2ccc(F)cc2)c(=O)[nH]c1=O was read as BoNT F protease -4, Autofluor counter 3190, MazF activator 1, BoNT-A LC inh2 0, Anthrax LF inh2 -4 and BH1578 lux ind inactive.
For O=C(Nc1ccc(F)cc1)NC1CCN(Cc2nnnn2Cc2ccco2)CC1 the results were BoNT F protease 0, Autofluor counter 22240*, MazF activator 0, BoNT-A LC inh2 inconclusive, Anthrax LF inh2 -2 and BH1578 lux ind inactive.
Cc1ccc(CSc2nnc(SCC(=O)N/N=C/C=C/c3ccccc3[N+](=O)[O-])s2)cc1 was read as BoNT F protease -2, Autofluor counter 1917, MazF activator 0, BoNT-A LC inh2 -1, Anthrax LF inh2 -1 and BH1578 lux ind 0.

From PubChem
